# Screening results from PubChem BioAssay.
# Sampled rows, rich in hits. Any-hit rate of the full collection: about 1.3%.
# HBB splice mod: alters splicing of the hemoglobin beta chain. HBB splicing reporter cell assay, activation; EGFP reporter with mutant IVS2-654 intron; response scale: normalised to 500 nM splice-correcting PNA. Potency, µM (highest dose often 46.1 µM), for inactives: at the top dose activation, hits mostly activators. 0.06% of 65,000 active. AID 925; further: potency means the concentration at half of the fitted maximal effect; 0% is about no effect
#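 Compounds were applied for 2 days to HeLa EGFP-654 cells, 500/well in Optimem with 2% FCS. The reporter's EGFP is disrupted by mis-splicing of beta-globin intron IVS2-654. Readout: summed well GFP fluorescence from 488 nm laser scanning; reference was 500 nM antisense […] 654 PNA.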
# USP2a inh: blocks human ubiquitin-specific protease USP2a; O75604; USP2a enzymatic assay, qHTS inhibition; Potency, µM (highest dose often 38.3 µM), without a hit: at the top dose activity change, negative = inhibition, actives largely listed as inhibitors; 0.1% of 60,000 active; further: potency means the concentration at half of the fitted maximal effect; nearly all actives have a fitted effect of over 60% in size
# Target sequence (O75604 whole entry, looked up): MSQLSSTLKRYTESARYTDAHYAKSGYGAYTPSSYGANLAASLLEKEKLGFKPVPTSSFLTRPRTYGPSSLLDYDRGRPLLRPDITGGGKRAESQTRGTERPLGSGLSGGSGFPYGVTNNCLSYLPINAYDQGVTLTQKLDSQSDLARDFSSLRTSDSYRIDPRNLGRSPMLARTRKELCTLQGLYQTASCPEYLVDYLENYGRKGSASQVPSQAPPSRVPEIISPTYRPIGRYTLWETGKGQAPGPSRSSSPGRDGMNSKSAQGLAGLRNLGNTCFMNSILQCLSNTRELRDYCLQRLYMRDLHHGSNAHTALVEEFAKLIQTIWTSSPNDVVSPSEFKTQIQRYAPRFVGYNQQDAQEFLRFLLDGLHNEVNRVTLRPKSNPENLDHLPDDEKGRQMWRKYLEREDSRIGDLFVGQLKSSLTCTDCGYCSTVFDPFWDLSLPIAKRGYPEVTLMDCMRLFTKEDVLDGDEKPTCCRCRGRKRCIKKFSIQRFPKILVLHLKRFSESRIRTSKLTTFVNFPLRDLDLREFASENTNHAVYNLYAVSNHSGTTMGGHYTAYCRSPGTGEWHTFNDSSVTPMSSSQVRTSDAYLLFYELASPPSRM
#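 USP2 core (20 nM final) was preincubated with compound for 30 min at RT in 20 mM Tris-HCl pH 8.0, 2 mM CaCl2, 2 mM beta-mercaptoethanol; Ub-PLA2 (20 nM) plus NBD C6-HPC (20 uM) then added, fluorescence read after 2.5 h.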
# Epigenetic mod: epigenetic modulators derepressing GFP locus in mouse cells | Potency, µM (highest dose often 46.1 µM), without a hit: at the top dose GFP derepression (activation) | 0.09% of 68,000 active | mouse C127i GFP locus derepression, cytometry, 30 h; further: % of control where 0% means no effect
#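 Derepression screen: silenced CMV-GFP reporter in murine C127i cells, 30 h compound incubation at 37 C, washed cells imaged by laser-scanning cytometer to enumerate GFP-expressing objects of 20 to 120 um.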
# Bst PK mod: alters activity of Bacillus stearothermophilus pyruvate kinase; Potency, µM; 1.2% of 51,000 active; purified pyruvate kinase, luminescence ATP production; ribose 5-phosphate activator present at AC10; in the data active means potency below about 11 µM; inconclusive means mostly about 12 µM to 25 µM;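 the screen sought inhibitors and activators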;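 further: potency means the concentration at half of the fitted maximal effect; scaled between full activation by ribose 5 phosphate and full inhibition by luteolin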
# Hsp90 Hop PPI: changes Hsp90-Hop TPR2A binding signal, up or down. Potency, µM (doses to about 57 µM), for inactives: at the highest dose activity change, negative = inhibition. 0.44% of 71,000 active. AlphaScreen TPR2A-His6 binding biotin-Hsp90 C-terminal peptide; active means well fitted curve in either direction with a large enough effect; inconclusive means small, poorly fitted or top-dose-only effect, or another doubt; further: potency means the concentration at half of the fitted maximal effect; on the % scale 0 is the no-effect control and ±100 the full control effect
# UbGFP stabilizer: ubiquitin-GFP accumulation via proteasome inhibition; Ubiquitin-GFP reporter cells, proteasome inhibition, GFP fluorescence; response scale: untreated = 0%, 10 µM MG-132 = 100%; Potency, µM (titrated, usually from 45.9 µM), without a hit: at the top dose activation (GFP accumulation), usual class: activators; 67,000 tested, under 10 active; active means well fitted activation curve with a large enough effect, not every such curve was filed as active; inconclusive means small, poorly fitted or top-dose-only effect, or another doubt; inactive means no such curve, though single readings can be large or run the other way; further: potency means the concentration at half of the fitted maximal effect
#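 Proteasome block read as GFP accumulation: ubiquitin(G76V)-GFP U2OS cells exposed to compound (2.9 nM–46 uM) for 4 hr at 37 C. Normalization used untreated cells as 0% and 10 uM MG-132 as 100%; concentration-response curves fitted.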
# Hsp90-TPR2A inh: confirmation and counter-screen of Hsp90 TPR2A co-chaperone interaction disrupters; shares compounds with Hsp90 Hop PPI; AlphaScreen TPR2A-His6 / biotin-Hsp90 peptide binding; activity, negative = inhibition, % at 40 µM or 46 µM, hits read low; 100% of 45 active;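 active means compound lowering the Hsp90 and TPR2A binding signal, whether or not the linker counterscreen also flagged it as an artifact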
# * = called active by the depositor; u = inconclusive; x = no result shown; + = active, no number; ! = repeats disagree; [ ] = dose if it differs, or a comment. Unless noted, the call rests on the fitted dose curve; in most records, active means well fitted curve in the direction sought with a large enough effect; inconclusive means small, poorly fitted or top-dose-only effect, or another doubt; inactive means no such curve, though single readings can be large; an effect the other way counts as inactive or inconclusive.
SMILES,HBB splice mod,USP2a inh,Epigenetic mod,Bst PK mod,Hsp90 Hop PPI,UbGFP stabilizer,others
CC(=O)O.CC(=O)O.[Cd],x,2.5µM*,x,x,x,x,
COC(=O)[C@@H]1C[C@@H]1[C@@H](NP(=O)(c1ccccc1)c1ccccc1)c1ccccc1,0%,x,x,x,-9%,x,
O=C(CCCN1CCC2(CC1)C(=O)N(CCc1ccc(N=C=S)cc1)CN2c1ccccc1)c1ccc(F)cc1,1%,x,-1%,x,u,2%,
COc1ccc(C[C@@H]2NC[C@H](O)[C@H]2OC(C)=O)cc1,x,x,0%[9.22 µM],x,-2%,0%,
C[C@@H]1[C@H]2C=C[C@@H]1[C@@H](c1c3ccc(=O)c(O)c-3oc3c(O)c(O)ccc13)[C@@H]2C(=O)O,4%[9.22 µM],x,-3%[9.22 µM],x,u,-2%[9.17 µM],
Cc1cc(C)cc(OP(=O)(Oc2cc(C)cc(C)c2)Oc2cc(C)cc(C)c2)c1,0%,x,x,x,u,x,
O=c1[nH]c(=O)n(CCc2ccccc2)c(O)c1C=NCCCn1ccnc1,x,x,2%[20.6 µM],>26,x,x,
CC(=O)Nc1nnc(SCC(=O)NCCOc2ccccc2)s1,-1%,7.9µM*,7%,x,-3%,-6%,
CN(C)c1ccc(N=Nc2ccccc2)cc1,0%,x,x,x,13µM*,x,
Cn1ncnc2c(=O)n(C)c(=O)nc1-2,0%,-29%,4%,>57,0.79µM*,-14%,Hsp90-TPR2A inh=+
CNc1ccc2oc(C[C@@H]3O[C@@]4(CC[C@H]3C)O[C@@H]([C@@H](C)C(=O)c3ccc[nH]3)[C@@H](C)C[C@H]4C)nc2c1C(=O)O,0%,x,-1%,x,-18%,-2%,
O=C1NC(=O)C(=O)C(=O)N1,x,10µM*,x,x,x,x,
O=c1c(O)c(-c2ccc(O)c(O)c2)oc2cc(O)cc(O)c12,1%[20.6 µM],46%[17.1 µM],-1%,x,13µM*!,-1%,
Cc1c2ccncc2c(C)c2c1[nH]c1ccccc12,13µM*,2%,13µM*!,u,8%[26 µM],-5%[20.5 µM],
CC[C@H](CO)NC(=O)[C@@H]1C=C2c3cccc4c3c(cn4C)C[C@@H]2N(C)C1,1%,-1%,-2%,x,-10%,4%,
CN1CCN(C(=O)COc2ccc(-c3nc4ccccc4s3)cc2)CC1,2%,27%,2%,1*,-6%,10%,
Cc1ccc(OP(=O)(Oc2ccc(C)cc2)Oc2ccc(C)cc2)cc1,-1%,x,x,x,16µM*,x,
NC(N)=Nc1ccc2[nH]c3c(c2c1)C[C@]1(O)[C@@H]2Cc4ccc(O)c5c4[C@]1(CCN2CC1CC1)[C@H]3O5,3%,-2%,0%,x,-23%,2%,
CC(C)C[C@H]1C(=O)N2CCC[C@@H]2[C@]2(O)O[C@](NC(=O)[C@H]3C=C4c5cccc6[nH]cc(c56)C[C@H]4N(C)C3)(C(C)C)C(=O)N12,x,x,-2%[9.22 µM],x,u,-1%,
CC(C)(C)C(=O)C1C(=O)c2ccccc2C1=O,16µM*,x,x,x,-5%,x,
O=c1[nH]c(=O)n(Cc2ccccc2)c(O)c1C=NCCCn1ccnc1,6%[1.84 µM],-1%,0%,>57,16µM*,16%,
CC(=O)[O-].CC(=O)[O-].CC(=O)[O-].[Cr+3],2%,x,x,x,1%,x,
CSC([N-]/N=C/c1cccc(C)n1)=[S]=[Cu].CS[C@H]([S-])[N-]/N=C/c1cccc(C)n1,3%[9.22 µM],x,0%[9.22 µM],x,3.2µM*,5%[9.17 µM],
O=c1ccc2cc(O[C@@H]3O[C@@H](CO)[C@@H](O)[C@@H](O)[C@H]3O)c(O)cc2o1,x,x,5%[9.22 µM],x,-4%,11%,
